Measurements: PubChem BioAssay AID1578 (Sanford-Burnham Center for Chemical Genomics, 2009)
Where “and” joins values, the source holds several entries; their conditions need not be identical. Identical values can stand only once. The whole screen tested about 290,000 compounds, of which about 3,000 (1%) were called active. Cut-off read from the data, not from the text of the source: active = inhibition mostly above about 36% (no sharp cut-off); inactive = mostly below about 34%. The list comes from a sample in which actives are over-represented; it also holds similar structures and randomly drawn compounds. More than one record can exist for a structure, and the calls need not agree.

test: inhibition of NOD1-driven NF-kB reporter – cell-based, luminescence, uHTS, primary screen (AID 1578); details: NOD1-driven NF-kB luciferase reporter cells, at 4 µM, stronger effect = higher value;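 note: HEK-293T reporter cells stimulated with the NOD1 agonist gamma-tri-DAP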

inhibition, 36% (inactive) and 65.2% (active):
O=C(O)CSc1cccc2cccnc12

inhibition, active:
O=c1cc(C(Cl)(Cl)Cl)oc2c1ccc1ccccc12 82.3%
Cc1cc(C(F)(F)F)c(C#N)c(SCC(=O)Nc2nc3cc(Br)ccc3s2)n1 67.4%
CN(C)CCC(=O)c1ccc2c(c1)OCO2 59.1%
CC(=O)N1CCOc2cc(S(=O)(=O)NC(C)c3ccccc3)c(Cl)cc21 (stereo unspecified) 59.9%
CC(C)Cc1ccc(C(C)C(=N)N)cc1 (stereo unspecified) 43%
N#C/C(=C(\O)c1cc(Cl)sc1Cl)c1nc2ccccc2[nH]1 64.5%
CCN1CCS/C1=C\C=C\C1=[N+](CC)CCS1 53.8%
O=C(Cn1cncn1)NCc1ccc(Cl)cc1 66.1%
COC(=O)c1c(N)sc(C(=O)NCCc2ccccc2)c1C 69.8%
O=S(=O)(O)c1nc2ccccc2n1Cc1ccccc1 82.8%
CC(C)(C)C(=O)Nc1cc2nn(-c3ccccc3)nc2cc1Cl 87.1%
NS(=O)(=O)c1cc(C(=O)N2CCNC(=O)C2)ccc1Cl 70.4%
COc1ccc(CNc2cc(NCCCO)c([N+](=O)[O-])c3nonc23)cc1 48.5%

inhibition, inactive:
COc1ccc(N(C(=O)Cn2nnc(-c3ccc(F)cc3)n2)C(C)C(=O)NC2CCCC2)cc1 (stereo unspecified) -22.6%
COc1ccc(C(=O)Nc2ccc(N3CCCCC3)cc2)cc1Br -49%
CN(C1CCCCC1)S(=O)(=O)c1ccc(NC(=O)c2ccco2)cc1 1.3%
COC(=O)c1ccccc1NC(=O)CSc1n[nH]c(-c2ccco2)n1 -8.4%
CCn1c(Cc2ccc(OC)cc2)nnc1SCc1nc2ccccc2c(=O)[nH]1 -38.1%
CC(=O)c1c(O)c2ccccc2n(C)c1=O -26%
CCOC(=O)c1c(-c2ccc(C)o2)csc1NC(=S)NC(=O)c1cccs1 36.4%
CNC(=O)COC(=O)[C@@H](Nc1ccc(S(=O)(=O)N2CCOCC2)cc1[N+](=O)[O-])C(C)C -8.1%
COc1ccc(/C(C)=N/NC(=O)c2sccc2-n2cccc2)cc1 -58.2%
Cc1ccc2nc(N3CCN(c4cccc(C)c4C)CC3)c3nnnn3c2c1 6.9%
Cc1cc(C)c(C)c(/C=C(/C#N)C(N)=S)c1C 14.2%
Cc1occc1C(=O)Nc1ccc2c(c1)OCCO2 -15%
O=C(Cc1c[nH]c2ccccc12)Nc1ccc(N2CCOCC2)cc1 -30.3%
O=[N+]([O-])c1ccc(N=Nc2c(Cl)cc(O)cc2Cl)cc1 16.5%
Cn1c(=O)c([N+](=O)[O-])c(Cl)c2ccccc21 -31.4%
O=C(Nc1ccc(Cl)cc1)Nc1nnc(CSCc2ccccc2)s1 -3.9%
CCn1c(SCC(=O)N/N=C/c2ccccc2OCC(=O)O)nnc1-c1ccc(C)cc1 2.1%
O=C(NCCCN1CCCC1)[C@H](CSCc1ccccc1)N1Cc2ccccc2C1=O -6.7%
Cc1ccc(-c2nc(NCC3CCCO3)sc2C)cc1 (stereo unspecified) -53.2%
CC1=NN(Cc2ccccc2)C(=O)C1C(c1ccncc1)C(C#N)C#N (stereo unspecified) 5.2%
Cc1cc(C)n2nc(C(=O)N3CCN(c4ccc([N+](=O)[O-])cc4)CC3)nc2n1 -21.8%
C=CCOn1c(=O)c(-c2ccc(F)cc2)[n+]([O-])c2ccccc21 3.1%
CCOC(=O)N1CCc2c(sc(NC(=O)C3=COCCO3)c2C(N)=O)C1 -29.7%
CNC(=O)/C=C1\NC(C)(C)Cc2c1ccc1ccccc21 14.5%
COc1ccc(C(CC(=O)O)NC(=O)C2CCCCC2)cc1 (stereo unspecified) 19.1%
CCN=c1scc(-c2ccc3c(c2)NC(=O)CO3)n1N=C1CCCC1 51.7%
CC(C)c1cc(C(=O)O)on1 -10.1%
COc1cccc(CN2CCNC(=O)C2CC(=O)N(C)C2CCCCC2)c1 (stereo unspecified) -1.2%
O=C(NC(N1CCOCC1)C(Cl)(Cl)Cl)c1ccc(F)cc1 (stereo unspecified) -23.2%
CCOC(=O)Cc1cc(=O)n2[nH]cc(-c3cccc(Br)c3)c2n1 27.2%
COc1cc(CN2CCCN(C)CC2)cc([N+](=O)[O-])c1O -23.1%
Cc1cccnc1Nc1ncnc(N)c1[N+](=O)[O-] -32%
CCOC(=O)c1c(COc2ccccc2)oc2ccc(O)cc12 0%
O=C(NC1CCSc2ccccc21)c1cccc(Cl)c1 (stereo unspecified) -18.6%
Cn1c(SCC(=O)NCCc2ccccc2)nnc1-c1ccncc1 -5.8%
CCCC[C@@H]1CNC(=S)N1CCC12CC3CC(CC(C3)C1)C2 -25.1%
CCOc1ccc(C(=O)N/N=C(\c2ccccc2)c2ccccn2)cc1 63.3%
Cc1cccc(NS(=O)(=O)c2ccc(NC(=O)N3CCCCC3)cc2)c1 22.5%
Cc1nc(N2CCN(c3ccccn3)CC2)c2c(C)c(C(=O)Nc3ccc(F)cc3Cl)sc2n1 6.8%
CS(=O)(=O)c1nc2ccccc2n1Cc1ccccc1 13.9%
CN(CC(=O)Nc1ccccc1Cl)C1CCCCC1 -46.1%
CCOC(=O)Cc1[nH]nc2c1C(c1ccsc1)C(C#N)=C(N)O2 (stereo unspecified) -16.3%
CCOC(=O)/C(=C\c1ccccc1)C(=O)c1cc(C(C)=O)c(Nc2ccccc2)s1 57.5%
Cn1cc(C(=O)NS(=O)(=O)Nc2ccc(Br)cn2)c2ccccc21 -29%
O=C(Nc1ccccn1)c1ccc(Br)c(S(=O)(=O)N2CCCCC2)c1 -25.4%
CCc1cc2c(=O)n(Cc3ccccc3)c(SC3CCOC3=O)nc2s1 (stereo unspecified) -29.3%
CC(C)Cn1c(=O)c(C(=O)Nc2ccccc2S(N)(=O)=O)c(O)c2ccccc21 -2.7%
COc1ccc(S(=O)(=O)Nc2ccc(O)c(Sc3ncn[nH]3)c2)cc1 -28.8%
O=C(O)c1ccc(N/N=C/c2ccc(C(F)(F)F)cc2)cc1 17.4%
N#Cc1sc(NCc2ccccc2)nc1Cl -19.1%
COc1cccc(OCC(O)CN2CCN(c3ccccc3)CC2)c1 (stereo unspecified) 2.2% and -2.1%
COc1nc(Nc2ccccc2F)nc(OC)n1 -28.1%
CCN(CC)CC(=O)Nc1cccc(S(=O)(=O)N2CCCC2)c1 -15.1%
Cc1sc2ncnc(SCC(=O)Nc3nc(-c4ccc(F)c(F)c4)cs3)c2c1C -40.3%
O=C(Cc1ccccc1)NCC(=O)N1CCN(c2ccccc2)CC1 -14.1%
CN1Cc2c(N3CCOCC3)nc3sc(C#N)c(N)c3c2CC1(C)C -1.3%
O=C(CCCCCN1C(=O)CCC1=O)NCc1ccccc1 -1.8%
COc1cc2c(cc1OC)CN(C(=O)COc1ccc(C#N)cc1)CC2 10%
CCN1CCN(Cc2ccc(NC(=O)c3ccc(C)c(NC(=O)c4nccn4C)c3)cc2C(F)(F)F)CC1 7.7%
Cc1ccccc1NC(=S)N1CCN(Cc2ccc3c(c2)OCO3)CC1 -15.3%
CCc1c(C)nc(Nc2nc(C)c3ccc(OC)cc3n2)[nH]c1=O -7.1%
C[n+]1c2n(c3ccccc31)N=C(c1ccccc1)CS2 5% and 22.1%
CC(C)[C@H](N)c1nnc(SCc2ccc(Cl)cc2)o1 -4.6%
CN1CCN(c2nc3ccccc3nc2C(C#N)S(=O)(=O)c2ccccc2)CC1 (stereo unspecified) -5.2%
C(=N\Nc1nc(N2CCCC2)nc(N2CCCC2)n1)/c1ccccc1OCc1ccccc1 7.9%
C=CCNC(=S)N/N=C/c1ccc(C(C)(C)C)cc1 3.2%
CCOC(=O)c1cnc2ccc(C(=O)OC)cc2c1Nc1ccc(C(=O)O)cc1 -16.9%
CCc1c(C)c(C#N)c2[nH]c3ccccc3n2c1=S 1.4%
CCSc1nc(N)c(C#N)c(-c2ccccc2Cl)c1C#N -2.6%
O=C1C2C3C=CC(CO)(O3)C2C(=O)N1c1ccc(-c2ccccc2)cc1 (stereo unspecified) 35.6%
Cn1cc(CNCc2cn[nH]c2-c2ccc(F)cc2)c(-c2ccc3c(c2)OCCO3)n1 -22.2%
COc1ccc(CCNC(=O)CN(c2ccc(OC)c(OC)c2)S(=O)(=O)c2ccc(C)cc2)cc1 32.6%
CSC(=Nc1ccc(Cl)cc1)N[n+]1ccccc1 -6.8%
NC(=O)C1CCN(c2ccc(S(=O)(=O)N3CCCCC3)cn2)CC1 -25.2%
CCc1c(C)nc2ncnn2c1NCCc1ccc(OC)cc1 53.3%
Cc1ccc2c(c1)C(c1ccc(F)cc1)N(C(=O)c1ccc(S(=O)(=O)N(C)C)cc1)CC(=O)N2 (stereo unspecified) 3.7%
Cc1ccc(S(=O)(=O)C(C#N)c2nc3ccccc3nc2OCCO)cc1 (stereo unspecified) -27.7%
COc1ccc2[nH]c(=O)c(CN(Cc3cccnc3)C(=S)NCC3CCCO3)cc2c1 (stereo unspecified) -30.3%
CC(C)(C)c1nnc(N/N=C/c2ccccc2O)n(N)c1=O -45.8%
ON1C(c2ccc(Cl)cc2Cl)N(O)[C@H]2CCCC[C@H]21 (stereo partly specified) -8.4%
COC(=O)CCCCC1SCC2NC(=O)NC21O (stereo unspecified) -2.5%
C(=C\c1ccncc1)/c1ccccc1 -7.3%
